PubChem BioAssay (NCI)
Compounds without any hit were thinned out: in the full panel of roughly 79,000, 15% have a hit. The source made the active and inactive calls. Rule as the data show it: active = growth inhibition above about 70%; inactive = the rest.

How the values were obtained:
[1] = NCI Yeast Anticancer Drug Screen. Data for the mlh1 strain (AID 171);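 also: 0% = growth of vehicle-treated control cultures of the same strain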; conditions: S. cerevisiae mlh1 strain growth inhibition, hits give high values
Procedure, shortened: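 Growth of the mutant yeast strain after compound exposure, expressed as inhibition relative to vehicle-only controls.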

[2] = NCI Yeast Anticancer Drug Screen. Data for the sgs1 strain (AID 173);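 also: 0% = growth of vehicle-only control cultures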; conditions: S. cerevisiae sgs1 mutant, hits give high values
Procedure, shortened: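 Growth of a yeast strain bearing a defined genetic alteration is measured after compound treatment. Inhibition is expressed relative to vehicle-only controls.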

[3] = NCI Yeast Anticancer Drug Screen. Data for the mlh1 rad18 strain (AID 175); conditions: S. cerevisiae mlh1 rad18 strain growth inhibition, hits give high values
Procedure, shortened: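 Read-out is yeast growth inhibition, calculated against vehicle-only controls. The compound was applied to a strain engineered with DNA damage repair alterations.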

[4] = NCI Yeast Anticancer Drug Screen. Data for the rad18 strain (AID 177); conditions: S. cerevisiae rad18 mutant growth inhibition, hits give high values
Procedure, shortened: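 Growth of the mutant yeast strain after compound exposure, normalised to vehicle-only cultures.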

[5] = NCI Yeast Anticancer Drug Screen. Data for the wt1 strain (AID 149);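 also: 0% = growth of vehicle-treated wt1 cultures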; conditions: S. cerevisiae wt1 strain (SPY 50644) growth inhibition, hits give high values
Procedure, shortened: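 wt1 strain grown with compound or vehicle; inhibition taken from the growth difference.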

[6] = NCI Yeast Anticancer Drug Screen. Data for the rad50EPP+ strain (AID 151);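 also: 0% = growth of vehicle-treated control cultures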; conditions: S. cerevisiae rad50 mutant strain, hits give high values
Procedure, shortened: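 Compounds were applied to the rad50EPP+ yeast strain, which bears a defined DNA repair alteration, and growth inhibition was determined relative to vehicle-treated cultures.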

[7] = NCI Yeast Anticancer Drug Screen. Data for the mgt1 strain (AID 153); conditions: S. cerevisiae mgt1 mutant growth inhibition, hits give high values
Procedure, shortened: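 Strain: mgt1 yeast, one of a set carrying defined DNA damage repair or cell cycle control alterations. Compound-treated growth compared with vehicle.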

[8] = NCI Yeast Anticancer Drug Screen. Data for the rad50 strain (AID 155);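 also: 0% = growth of vehicle-only cultures of the same strain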; conditions: S. cerevisiae rad50 strain growth inhibition, hits give high values
Procedure, shortened: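 DNA repair mutant yeast, compound exposure, growth read-out; inhibition is taken relative to vehicle.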

[9] = NCI Yeast Anticancer Drug Screen. Data for the mec2-1 strain (AID 157); conditions: S. cerevisiae mec2-1 strain, hits give high values
Procedure, shortened: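 Strain: mec2-1 (DNA repair/cell cycle alteration). Compound exposure, then growth measured; inhibition expressed relative to vehicle.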

[10] = NCI Yeast Anticancer Drug Screen. Data for the rad14 strain (AID 159);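 also: 0% = growth of vehicle-treated control cultures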; conditions: S. cerevisiae rad14 strain growth inhibition, hits give high values
Procedure, shortened: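 DNA repair-defective yeast, compound-exposed; % growth inhibition derived by comparison with vehicle-treated controls.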

[11] = NCI Yeast Anticancer Drug Screen. Data for the sgs1 mgt1 strain (AID 161);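 also: 0% = growth of cultures given vehicle only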; conditions: S. cerevisiae sgs1 mgt1 strain, hits give high values
Procedure, shortened: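 Genetically altered yeast, compound exposure, growth inhibition relative to vehicle.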

[12] = NCI Yeast Anticancer Drug Screen. Data for the CLN2oe strain (AID 163);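 also: 0% = growth of vehicle-only control cultures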; conditions: S. cerevisiae CLN2oe strain, hits give high values
Procedure, shortened: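 Growth of a genetically modified yeast strain is measured after compound exposure and compared with cultures given vehicle alone.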

[13] = NCI Yeast Anticancer Drug Screen. Data for the cln2 rad14 strain (AID 165);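 also: 0% = growth equal to vehicle treated cultures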; conditions: S. cerevisiae cln2 rad14 strain, hits give high values
Procedure, shortened: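 Compounds are applied to the cln2 rad14 yeast strain, and growth is then compared with that of vehicle-treated cultures to give inhibition.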

[14] = NCI Yeast Anticancer Drug Screen. Data for the bub3 strain (AID 167); conditions: S. cerevisiae bub3 mutant strain, hits give high values
Procedure, shortened: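 In this screen, a yeast mutant lacking normal mitotic checkpoint function is challenged with compound. Relative growth versus vehicle gives the inhibition value.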

[15] = NCI Yeast Anticancer Drug Screen. Data for the wt2 strain (AID 169);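 also: 0% = growth of vehicle-treated yeast cultures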; conditions: S. cerevisiae wt2 strain growth inhibition, hits give high values
Procedure, shortened: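 This strain belongs to a panel of yeast strains with defined genetic alterations in DNA damage repair or cell cycle control. Compounds are applied, and growth inhibition is measured against vehicle-treated cultures.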

[16] = at 5.0 µM (retest, dose inferred, filed as 0.5)
[17] = at 50.0 µM (retest, dose inferred, filed as 5.0)

Measured: growth inhibition

Cc1nc2ccccc2c(=O)n1NC(=O)c1ccc(CS)cc1
inactive: [1]; at 1.2 µM 0% | [1]; at 3.7 µM 12% | [1]; at 11.0 µM 16% | [1]; at 33.0 µM 36% | [2]; at 1.2 µM 15% | [2]; at 3.7 µM 11% | [2]; at 11.0 µM 20% | [2]; at 33.0 µM 61% | [3]; [16] -51% | [3]; at 50.0 µM 65% | [4]; at 1.2 µM 9% | [4]; at 3.7 µM 12% | [4]; at 11.0 µM 2% | [4]; at 33.0 µM 40%
active: [1]; at 100.0 µM 95% | [2]; at 100.0 µM 95% | [3]; [17] 71% | [4]; at 100.0 µM 96%

O=C(CSS(=O)(=O)O)c1ccccc1
inactive: [5]; at 1.2 µM 0% | [5]; at 3.7 µM 5% | [5]; at 11.0 µM 2% | [5]; at 33.0 µM 5% | [5]; at 100.0 µM 12% | [6]; at 1.2 µM -4% | [6]; at 3.7 µM -9% | [6]; at 11.0 µM 11% | [6]; at 33.0 µM 67% | [7]; at 1.2 µM -1% | [7]; at 3.7 µM -3% | [7]; at 11.0 µM -1% | [7]; at 33.0 µM 2% | [7]; at 100.0 µM 7% | [8]; at 1.2 µM -1% | [8]; at 3.7 µM -1% | [8]; [16] 6% | [8]; at 11.0 µM 2% | [8]; at 33.0 µM 2% | [8]; [17] 54% | [8]; at 50.0 µM 10.8% | [8]; at 100.0 µM 16% | [9]; at 1.2 µM -4% | [9]; at 3.7 µM -5% | [9]; [16] -15% | [9]; at 11.0 µM 0% | [9]; at 33.0 µM 9% | [9]; [17] -6% | [9]; at 50.0 µM 19.9% | [9]; at 100.0 µM 24% | [10]; at 1.2 µM 2% | [10]; at 3.7 µM 3% | [10]; at 11.0 µM 5% | [10]; at 33.0 µM 9% | [10]; at 100.0 µM 19% | [11]; [16] -9% | [11]; [17] 69% | [11]; at 50.0 µM 35.3% | [12]; at 1.2 µM -5% | [12]; at 3.7 µM -14% | [12]; at 11.0 µM -11% | [12]; at 33.0 µM 2% | [12]; at 100.0 µM 28% | [13]; [16] 6% | [13]; [17] 15% | [13]; at 50.0 µM 18.2% | [14]; at 1.2 µM 0% | [14]; at 3.7 µM -5% | [14]; [16] -17% | [14]; at 11.0 µM -1% | [14]; at 33.0 µM 18% | [14]; at 50.0 µM 34.5% | [14]; at 100.0 µM 47% | [15]; at 1.2 µM -2% | [15]; at 3.7 µM -1% | [15]; at 11.0 µM 1% | [15]; at 33.0 µM 6% | [15]; at 100.0 µM 15% | [1]; at 1.2 µM -4% | [1]; at 3.7 µM 1% | [1]; at 11.0 µM 3% | [1]; at 33.0 µM 12% | [1]; at 100.0 µM 24% | [2]; at 1.2 µM 0% | [2]; at 3.7 µM 2% | [2]; at 11.0 µM 13% | [2]; at 33.0 µM 29% | [2]; at 100.0 µM 51% | [3]; [16] 31% | [3]; at 50.0 µM 35% | [4]; at 1.2 µM 5% | [4]; at 3.7 µM 20% | [4]; at 11.0 µM 62%
active: [6]; at 100.0 µM 91% | [14]; [17] 76% | [3]; [17] 89% | [4]; at 33.0 µM 84% | [4]; at 100.0 µM 89%

[Cl][Pt+2][Cl].[NH-]CC1(C[NH-])CCCCC1
active: [5]; at 11.0 µM 99% | [5]; at 33.0 µM 99% | [5]; at 100.0 µM 98% | [6]; at 11.0 µM 96% | [6]; at 33.0 µM 98% | [6]; at 100.0 µM 98% | [7]; at 11.0 µM 98% | [7]; at 33.0 µM 99% | [7]; at 100.0 µM 98% | [8]; at 11.0 µM 86% | [8]; at 33.0 µM 98% | [8]; [17] 100% | [8]; at 50.0 µM 91.1% | [8]; at 100.0 µM 98% | [9]; at 11.0 µM 98% | [9]; at 33.0 µM 99% | [9]; [17] 100% | [9]; at 50.0 µM 91.9% | [9]; at 100.0 µM 98% | [10]; at 11.0 µM 96% | [10]; at 33.0 µM 98% | [10]; at 100.0 µM 98% | [11]; [17] 100% | [11]; at 50.0 µM 92.7% | [12]; at 33.0 µM 98% | [12]; at 100.0 µM 98% | [13]; [17] 100% | [14]; at 11.0 µM 97% | [14]; at 33.0 µM 99% | [14]; [17] 100% | [14]; at 50.0 µM 91.7% | [14]; at 100.0 µM 98% | [15]; at 11.0 µM 90% | [15]; at 33.0 µM 99% | [15]; at 100.0 µM 99% | [1]; at 11.0 µM 97% | [1]; at 33.0 µM 98% | [1]; at 100.0 µM 97% | [2]; at 11.0 µM 83% | [2]; at 33.0 µM 98% | [2]; at 100.0 µM 97% | [3]; [17] 99% | [3]; at 50.0 µM 88.8% | [4]; at 11.0 µM 89% | [4]; at 33.0 µM 97% | [4]; at 100.0 µM 96%
inactive: [5]; at 1.2 µM -67% | [5]; at 3.7 µM -17% | [6]; at 1.2 µM -41% | [6]; at 3.7 µM -6% | [7]; at 1.2 µM -44% | [7]; at 3.7 µM 12% | [8]; at 1.2 µM -63% | [8]; at 3.7 µM -37% | [8]; [16] 26% | [9]; at 1.2 µM -67% | [9]; at 3.7 µM -19% | [9]; [16] 21% | [10]; at 1.2 µM -29% | [10]; at 3.7 µM 6% | [11]; [16] 53% | [12]; at 1.2 µM -5% | [12]; at 3.7 µM 14% | [12]; at 11.0 µM 62% | [13]; [16] 43% | [13]; at 50.0 µM 69.5% | [14]; at 1.2 µM -42% | [14]; at 3.7 µM 23% | [14]; [16] 45% | [15]; at 1.2 µM -23% | [15]; at 3.7 µM 28% | [1]; at 1.2 µM -68% | [1]; at 3.7 µM -2% | [2]; at 1.2 µM -14% | [2]; at 3.7 µM 11% | [3]; [16] 3% | [4]; at 1.2 µM -24% | [4]; at 3.7 µM -6%
